# TGFb SMAD3 inh – inhibitors of TGF-b signaling; AID 588855; Potency, µM (series often up to 46.1 µM), without a hit: top-dose activity, negative = inhibition, usual class: inhibitors; HepG2 CAGA-GFP TGF-b/SMAD3 reporter, GFP fluorescence, 18 h; TGF-beta stimulated, 500 pg/mL final; 410,000 compounds, 1.2% hits; note: potency is the fitted concentration of half-maximal effect; % is set by controls: 0 for no effect and ±100 for the full control effect; nearly all actives have a fitted effect of over 65% in size
#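 Smad-responsive CAGA-GFP expression was quantified in HEPG2 cells exposed to compounds and 500 pg/mL final TGF-beta for 18 h at 37 degrees C; unstimulated wells defined full inhibition.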
# DT40 TDP1 CPT – DT40-hTDP1 cell growth loss with CPT; Potency, µM (series often up to 46.2 µM), for the others: at the highest dose activity change, negative = growth inhibition, most hits filed as inhibitors; 420,000 compounds, 12% hits; AID 686979; chicken DT40 Tdp1-/-;hTDP1 cells + 20 nM CPT, ATP luminescence, 48 h; note: potency is the fitted concentration of half-maximal effect; % is set by controls: 0 for no effect and ±100 for the full control effect; nearly all actives have a fitted effect of over 55% in size
#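 Cell growth measured by CellTiter-Glo luminescence after a minimum 48 h, 37 C compound exposure with 20 nM CPT in Tdp1-knockout DT40 cells stably expressing hTDP1, seeded 400/well; qHTS titration format.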
# DT40 TDP1 no CPT – qHTS for Inhibitors of human tyrosyl-DNA phosphodiesterase 1 (TDP1): qHTS in cells in absence of CPT; DT40 Tdp1-/- hTDP1 cells, no CPT, ATP luminescence, 48 h; AID 686978, 2013; 420,000 compounds, 15% hits; Potency, µM (doses to about 46.2 µM), for inactives: at the highest dose activity change, negative = growth inhibition, actives largely listed as inhibitors; note: potency is the fitted concentration of half-maximal effect; % is set by controls: 0 for no effect and ±100 for the full control effect; nearly all actives have a fitted effect of over 55% in size
#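 Compound effects on proliferation are scored in DT40 Tdp1-/-;hTDP1 cells in the absence of CPT. ATP levels (CellTiter-Glo luminescence) are recorded after a ≥48 hr, 37 °C incubation.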
# ASM inhibitor – human S-ASM enzyme inhibition; AID 504937; placental ASM, HMU-PC fluorogenic substrate, 60 min; P17405; 340,000 compounds, 0.006% hits; Potency, µM (titrated, usually from 57.5 µM), for inactives: top-dose activity change, negative = inhibition, hits mostly inhibitors; note: potency is the fitted concentration of half-maximal effect
# Target sequence (P17405 47-631 limits assumed): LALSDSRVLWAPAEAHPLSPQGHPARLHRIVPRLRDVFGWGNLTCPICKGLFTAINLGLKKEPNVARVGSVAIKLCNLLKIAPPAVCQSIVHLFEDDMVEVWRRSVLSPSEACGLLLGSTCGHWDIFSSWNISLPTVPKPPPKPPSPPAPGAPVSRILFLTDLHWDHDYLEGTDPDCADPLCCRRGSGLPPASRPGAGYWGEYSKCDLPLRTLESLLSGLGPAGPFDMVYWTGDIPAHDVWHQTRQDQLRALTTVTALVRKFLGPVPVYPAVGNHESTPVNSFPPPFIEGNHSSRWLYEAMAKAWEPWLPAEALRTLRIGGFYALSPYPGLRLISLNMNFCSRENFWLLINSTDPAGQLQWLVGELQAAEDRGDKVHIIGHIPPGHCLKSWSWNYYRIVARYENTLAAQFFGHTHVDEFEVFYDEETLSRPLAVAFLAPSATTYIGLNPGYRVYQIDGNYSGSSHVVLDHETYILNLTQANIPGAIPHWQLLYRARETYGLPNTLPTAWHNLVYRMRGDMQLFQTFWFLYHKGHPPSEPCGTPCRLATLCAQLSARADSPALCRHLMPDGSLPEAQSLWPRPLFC
#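 Steps: dispense placental human ASM, pin compound, wait 10 min at room temperature, add HMU-PC0 substrate at 9 uM final, incubate 60 min at 37 °C, add stop solution raising pH to 10, read fluorescence.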
# IL1B secr inh – blocks inflammasome-driven IL-1 beta release; THP-1 LPS/ATP IL-1B secretion, AlphaLISA, 16 h; stronger effect = lower value; activity change, % at 57.5 µM; 360,000 compounds, 4.7% hits; AID 743279; in the data active = activity change below about -50%; inconclusive = mostly about -30% to -49%; note: % is set by controls: 0 for no effect and ±100 for the full control effect
#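 THP-1 cells pretreated 1 hr with compounds (up to 57.5 uM final), then stimulated with LPS (250 ng/mL final) plus ATP (1.25 mM final); secreted IL-1B measured by AlphaLISA after 16 hr, decreased signal indicating inhibition.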
# HepG2 viability – counter-screen for TGF-b inhibitors: cytotoxicity in HepG2 cells | HepG2 CAGA-GFP viability, ATP luminescence, 18 h | Potency, µM (highest dose often 46.1 µM), for inactives: at the top dose activity change, negative = cytotoxicity, hits mostly cytotoxic | 410,000 compounds, 0.76% hits | AID 588856; note: potency is the fitted concentration of half-maximal effect
#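 CellTiter-Glo luminescence gave cytotoxicity after 18 hours at 37 degrees C. The cells were HepG2 CAGA-GFP in 1% FBS DMEM, stimulated with 500 pg/mL TGF-beta after compound addition. %Activity was normalised to no-cell wells (complete cell-killing) and DMSO (no toxicity), and curves were fitted and classified.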
# Numbers without * were called inactive; i = inactive; ? = inconclusive; . = no result shown. Rows were chosen to be rich in hits. Some 19% of all compounds tested hit in one or more screens of this group. Unless noted, calls come from the whole dose curve; as a rule, active = well fitted curve in the direction sought with a large enough effect; inconclusive = small, poorly fitted or top-dose-only effect, or another doubt; inactive = no such curve, though single readings can be large; an effect the other way counts as inactive or inconclusive.
SMILES,TGFb SMAD3 inh,DT40 TDP1 CPT,DT40 TDP1 no CPT,ASM inhibitor,IL1B secr inh,HepG2 viability
COc1cc(NC(=O)c2cccc(Cl)c2)c(OC)cc1NC(=O)CN1CCOCC1,10%,?,?,-8%,-21,5%
COc1ccc(NC(=O)CCc2c(C)nc3cc(-c4cccc(F)c4)nn3c2C)cc1Cl,?,16µM*,13µM*,.,.,-16%
Cc1cc(NC(=O)CC2CCCC2)n(-c2nc3ccccc3[nH]2)n1,-15%,?,21µM*,-24%,-9,-36%
Cc1cc(-n2c(C)nc3ccccc3c2=O)ccc1NC(=O)c1cccc([N+](=O)[O-])c1,-29%,16µM*,12µM*,.,.,-11%
CCN(CC(O)CON=C1c2ccccc2-c2ccccc21)S(=O)(=O)c1ccc(Cl)cc1 (stereo unspecified),0%,21µM*,15µM*,-18%,-62*,-47%
N#Cc1c2c(c(Cl)n3c1nc1ccccc13)CCCC2,-3%,0.71µM*,0.89µM*,.,.,-7%
CC1=C(C(=O)N(C)C)CC(CC(=O)NCCc2ccccn2)C(=O)N1Cc1ccccc1 (stereo unspecified),-3%,-5%,3%,.,-10,0%
Cc1ccc(C(=O)NCCC(=O)NCc2ccco2)cc1,7%,0%,4%,-3%,-3,0%
CC(C(=O)Nc1ccccn1)N1C(=O)c2ccccc2S1(=O)=O (stereo unspecified),4%,4%,0%,3%,15,-4%
CCC(C)Nc1nc(N)c([N+](=O)[O-])c(N2CCCCCC2)n1 (stereo unspecified),-27%,?,2.6µM*,-5%,?,-4%
Cc1nn2c(=O)cc(COC(=O)c3ccco3)nc2s1,?,1%,-6%,.,.,1%
CCOC(=O)c1c(C)oc2nc(C)nc(Nc3ccc(C)c(Cl)c3)c12,-3%,-15%,-12%,.,.,-15%
Cc1ccc2[nH]c(CNC(=O)c3ccccc3F)cc2c1,3%,7%,-14%,-2%,-13,-15%
Cc1c(C(=O)N2CCC(Cc3ccccc3)CC2)cccc1[N+](=O)[O-],?,?,?,0%,-104*,-14%
COc1ccc(Cl)cc1NC(=O)Cn1cnc2sc(C)c(S(=O)(=O)N3CCN(c4ccccc4OC)CC3)c2c1=O,0%,7.3µM*,7.3µM*,.,.,0%
COc1cc2c(cc1OC)/C(=C/c1ccc(Cl)cc1)C(=O)OC2,14%,?,?,-18%,-81*,6%
Cc1ccccc1NC(=O)Cn1c(=O)n(CCC(=O)N2CCc3ccccc3C2)c(=O)c2ccccc21,-2%,16µM*,15µM*,.,.,-10%
CCCCOc1cccc(NC(=O)c2cccc(C(=O)Nc3cccc(OCCCC)c3)c2)c1,0%,18µM*,7.3µM*,.,.,2%
COc1cc(C(=O)NC2CCCc3ccccc32)cc(OC)c1OC (stereo unspecified),1%,-6%,-27%,1%,-10,-4%
COc1ccc(C2c3cc(OC)c(OC)cc3CC(=O)N2c2cccc(C#N)c2)cc1 (stereo unspecified),4%,?,?,.,.,-20%
CSc1ncc(Cl)c(C(=O)Nc2c(C(=O)c3ccc(Cl)cc3)oc3ccccc23)n1,9%,-14%,18%,.,.,-10%
N#C/C(=C/c1ccc(OCc2ccccc2)cc1)C(=O)NC1CCCCC1,-6%,1%,-21%,123%,-9,-31%
OC(c1ccc(-c2ccccc2)cc1)c1ncc(-c2cccc(F)c2)[nH]1 (stereo unspecified),?,-23%,?,.,-8,-39%
O=c1[nH]c(SCc2nc3ccccc3c(=O)n2-c2ccccc2)nc2ccccc12,-3%,12µM*,?,1%,14,-10%
CCN1/C(=C/c2ccc3cc(C)ccc3[n+]2C)Sc2ccc3sccc3c21,-21%,0.41µM*,0.58µM*,-12%,-13,-29%
SMILES,TGFb SMAD3 inh,DT40 TDP1 CPT,DT40 TDP1 no CPT,ASM inhibitor,IL1B secr inh,HepG2 viability
O=C(NCCCn1ccnc1)c1ccc(NS(=O)(=O)c2cccc([N+](=O)[O-])c2)cc1,1%,8%,7%,-1%,-11,23%
COc1ccc(C2SCC(=O)N2CCc2ccc(OC)c(OC)c2)cc1 (stereo unspecified),-18%,7.3µM*,5.2µM*,2%,3,-17%
COc1ccc(S(=O)(=O)Nc2ccc(O)c(Sc3ncn[nH]3)c2)cc1,1%,?,-17%,5%,1,0%
C=CCN(C(=O)CCC(=O)Nc1cc(C)on1)C(C(=O)NC1CCCC1)c1ccc(OC)c(OC)c1 (stereo unspecified),-7%,1%,?,2%,13,12%
COC(=O)c1ccc(Cn2ccc(=O)[nH]c2=O)cc1,16%,-6%,-9%,4%,-4,5%
c1ccc(C[C@H]2CN=C(Nc3ccccc3)N2CC2CCCC2)cc1,.,10µM*,12µM*,.,-70*,.
O=C(CBr)c1ccc(Oc2ccc(C(=O)C[n+]3ccccc3Cl)cc2)cc1,?,?,?,.,.,-27%
COc1cc(C)ccc1OCCOCCOc1cccc2ccc(C)nc12,?,16µM*,16µM*,0%,27,-35%
CCOc1ccccc1CNC(=O)c1cccc(NC(=O)c2nsc3ccccc23)c1,?,5.8µM*,5.2µM*,.,.,-50%
CCOc1cc(C(=O)NCC(c2ccc(N(C)C)cc2)N2CCOCC2)cc(OCC)c1OCC (stereo unspecified),-6%,21µM*,18µM*,.,.,-24%
Cn1c(=O)c2cc(NC(=O)Nc3cccnc3)ccc2n1-c1ccc(C(C)(C)C)cc1,21%,?,?,.,-17,-5%
CC1(c2ccccc2)NC(=O)N(CC(=O)Nc2ccccc2C(=O)N2CCCCC2)C1=O (stereo unspecified),5%,1%,-20%,3%,9,0%

# Source: PubChem (National Center for Advancing Translational Sciences (NCATS))
